According to PubChem BioAssay:
Values joined by “and” are separate entries in the source; they are usually repeats but may differ in a detail not shown here. Equal values may be shown once. A number with no mark means an inactive call. Results filed as inconclusive are left out. Active and inactive are the calls of the source.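 The calls were made as follows, unless noted: active = GFP signal, as percent of the solvent control, above the screen mean plus 3 SD, about 149; inconclusive = no reading because the compound's own fluorescence upset strain identification; inactive = the rest.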

Assay: TOR pathway RTG branch CIT2 reporter changes – S. cerevisiae, GFP fusion, multiplex flow cytometry, primary screen (AID 1870;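 active = percent response above a set limit, the screen-wide mean plus 3 SD, cut at about 130% in these data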;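 also: barcoded CIT2-GFP strain pooled with four other GFP strains with rapamycin as positive control; median GFP fluorescence per well over plate mean of DMSO wells so 100% = DMSO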)
Settings: S. cerevisiae CIT2-GFP expression, 3 h, at 10 µM, stronger effect = higher value

Structure (SMILES) | percent response of DMSO control
Cc1cc(Cl)cc2c1NC(=O)[C@]21[C@@H]2C(=O)N(Cc3ccccc3)C(=O)[C@@H]2[C@@H]2CCCN21 | 90.5%
O=C(/C=C/c1ccco1)Nc1ccccc1C(=O)O | 107%
CC(C)c1ccc(/C=C/C(=O)O)cc1 | 81.5%
CCN(CC)CC(=O)Nc1c(C)cccc1C | 101% and 109%
CC1=C(C)C(=O)C(CCCCC#CCCCC#CCO)=C(C)C1=O | 99.6%
COc1cc(C=NCC2OCCc3ccccc32)cc(OC)c1 (stereo unspecified) | 95.8%
CN(C)CCCN1c2ccccc2CCc2ccccc21 | 101%
COc1ccc2nc(S(=O)Cc3ncc(C)c(OC)c3C)[nH]c2c1 (stereo unspecified) | 99.7%
COc1ccc(CNCCC2(C(C)C)CCOC(C)(C)C2)cc1 (stereo unspecified) | 101%
COc1cccc(CN2C(=O)N(C(C)C)C(N(O)C(=O)NC(C)C)C2(C)C)c1OC (stereo unspecified) | 115%
Cc1ccc(S(=O)(=O)N[C@@H](Cc2ccccc2)C(=O)CCl)cc1 | 92.5%
COCCN(CCOC)Cc1c(C)[nH]c2c(C)c(C)ccc2c1=O | 97.6%
CCOC(=O)C(NC(=O)CCC(=O)Nc1ccc(S(N)(=O)=O)cc1)C(O)c1ccccc1 (stereo unspecified) | 100%
Cc1ccccc1N1C(N)=NC(N)=NC1(C)C | 108%
CC1Cc2ccccc2N1NC(=O)c1ccc(Cl)c(S(N)(=O)=O)c1 (stereo unspecified) | 105%
CC1=C(/C=C/C(C)=C/C=C/C(C)=C/C(=O)O)C(C)(C)CCC1 | 103%
N/C(=N\OC(=O)/C=C/c1ccccc1)c1ccc(Br)cc1 | 107%
CCOc1ccc(C(=O)C(C)=O)c(OCC)c1 | 104%
COc1ccc(C=O)c(OC)c1 | 99%
CC1=NN(c2ccccc2)C(=O)C1 | 109%
COCC1CCCN(Cc2cn[nH]c2-c2cc3ccccc3o2)C1 (stereo unspecified) | 83.4%
CC1(C)CC(=O)C(C2=NC(C)(C)Cc3ccccc32)=C(O)C1 | 108%

Assay: TOR pathway LAP4-GFP level changes – S. cerevisiae, multiplex flow cytometry, primary screen (AID 1873)
Settings: S. cerevisiae LAP4-GFP expression, 3 h, at 10 µM, stronger effect = higher value

Structure (SMILES) | GFP response vs DMSO
NS(=O)(=O)c1cc2c(cc1Cl)NC(C1C[C@H]3C=C[C@@H]1C3)NS2(=O)=O (stereo partly specified) | 105%
CC(=O)NC1C(OCc2ccccc2)OC(COC(C)=O)C(OC(C)=O)C1OC(C)=O (stereo unspecified) | 91.5%
O=CNC1CCCc2c1[nH]c1ccc(Cl)cc21 (stereo unspecified) | 89.4%
O=C(O)CP(=O)(O)O | 105%
Cc1cccc(Nc2ccccc2C(=O)O)c1C | 114%
CC1(C)CC(NCc2ccccc2)CCO1 (stereo unspecified) | 101%
Cc1ccccc1C(=O)NCC(=O)O | 93.7%
CCOc1cc2c3c(c1)C(C)=CC(C)(C)N3C(=O)C2=O | 108%
O=C(N1CCCC1)C12CC3CC(C1)CC(C(=O)N1CCCC1)(C3)C2 | 124%
O=C(NC(Nc1ccccn1)C(Cl)(Cl)Cl)c1ccccc1 (stereo unspecified) | 103%
COc1cc(NC(=S)NC(=O)c2cccs2)ccc1NC(=O)C(C)C | 124%
COc1ccc(CCN(C)CCCC(C#N)(c2cc(OC)c(OC)c(OC)c2)C(C)C)cc1OC (stereo unspecified) | 82.8%
O=C1C(Cc2c[nH]c3ccccc23)NC(=S)N1Cc1ccccc1 (stereo unspecified) | 91.5%
CC(C)(C)C(=O)NC(=S)NNC(=O)c1ccncc1 | 127%
CCOC(=O)N1CCN(Cc2nc(Cc3cccc(F)c3)no2)CC1 | 99.9%
C[C@@H]1C[C@H](Nc2ccccc2)c2ccccc2N1C(=O)c1cccnc1 | 98.2%
OC(CCN1CCCC1)(c1ccccc1)C1CCCCC1 (stereo unspecified) | 80.9%
Cc1cc(Cl)cc2c1NC(=O)[C@]21[C@@H]2C(=O)N(Cc3ccccc3)C(=O)[C@@H]2[C@@H]2CCCN21 | 102%
O=C(/C=C/c1ccco1)Nc1ccccc1C(=O)O | 94.8%
CC(C)c1ccc(/C=C/C(=O)O)cc1 | 161% (active)

Structure (SMILES) | GFP response vs DMSO
CCN(CC)CC(=O)Nc1c(C)cccc1C | 105% and 98.2%
CC1=C(C)C(=O)C(CCCCC#CCCCC#CCO)=C(C)C1=O | 108%
COc1cc(C=NCC2OCCc3ccccc32)cc(OC)c1 (stereo unspecified) | 117%
CN(C)CCCN1c2ccccc2CCc2ccccc21 | 90.7%
COc1ccc2nc(S(=O)Cc3ncc(C)c(OC)c3C)[nH]c2c1 (stereo unspecified) | 95.9%
COc1ccc(CNCCC2(C(C)C)CCOC(C)(C)C2)cc1 (stereo unspecified) | 88.7%
COc1cccc(CN2C(=O)N(C(C)C)C(N(O)C(=O)NC(C)C)C2(C)C)c1OC (stereo unspecified) | 97.3%
Cc1ccc(S(=O)(=O)N[C@@H](Cc2ccccc2)C(=O)CCl)cc1 | 108%
COCCN(CCOC)Cc1c(C)[nH]c2c(C)c(C)ccc2c1=O | 93.7%
CCOC(=O)C(NC(=O)CCC(=O)Nc1ccc(S(N)(=O)=O)cc1)C(O)c1ccccc1 (stereo unspecified) | 106%
Cc1ccccc1N1C(N)=NC(N)=NC1(C)C | 94.8%
CC1Cc2ccccc2N1NC(=O)c1ccc(Cl)c(S(N)(=O)=O)c1 (stereo unspecified) | 106%
CC1=C(/C=C/C(C)=C/C=C/C(C)=C/C(=O)O)C(C)(C)CCC1 | 125%
N/C(=N\OC(=O)/C=C/c1ccccc1)c1ccc(Br)cc1 | 101%
CCOc1ccc(C(=O)C(C)=O)c(OCC)c1 | 100%
COc1ccc(C=O)c(OC)c1 | 99.5%
CC1=NN(c2ccccc2)C(=O)C1 | 99.1%
COCC1CCCN(Cc2cn[nH]c2-c2cc3ccccc3o2)C1 (stereo unspecified) | 115%
CC1(C)CC(=O)C(C2=NC(C)(C)Cc3ccccc32)=C(O)C1 | 92.7%
